In PubChem BioAssay (NCATS):
Values joined by “and” are separate entries in the source; they are usually repeats but may differ in a detail not shown here. Equal entries are not always repeated. Inconclusive results are not listed. Some compounds were tested as several samples or in several runs, with calls that do not always agree. Active and inactive are the calls of the source. Unless noted, the call rests on the fitted dose curve; in most records, active means well fitted curve in the direction sought with a large enough effect; inconclusive means small, poorly fitted or top-dose-only effect, or another doubt; inactive means no such curve, though single readings can be large; an effect the other way counts as inactive or inconclusive.

What was measured:
HeLa = experiment: Primary qHTS to identify gynecologic anti-cancer compounds using libraries of approved drugs and bioactive compounds (AID 1345084); settings: Gynecologic cancer cell panel viability, ATPlite luminescence, 48 h; series mostly up to 57.5 µM; further: nearly all actives have a fitted effect of over 55% in size; further: potency means the concentration at half of the fitted maximal effect
In short: (§1)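 Measured: luminescence after ATPlite addition (15 min, RT). Exposure: 48 h, 37 C, 5% CO2.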

JEG-3 = experiment: as above; settings: Gynecologic cancer cell panel viability, ATPlite luminescence, 48 h; series mostly up to 57.5 µM
In short: as §1

OV90 = experiment: as above; settings: Gynecologic cancer cell panel viability, ATPlite luminescence, 48 h; series mostly up to 57.5 µM
In short: as §1

PA-1 = experiment: as above; settings: Gynecologic cancer cell panel viability, ATPlite luminescence, 48 h; series mostly up to 57.5 µM
In short: as §1

SKOV3 = experiment: as above; settings: Gynecologic cancer cell panel viability, ATPlite luminescence, 48 h; series mostly up to 57.5 µM
In short: as §1

Tov-21-G = experiment: as above; settings: Gynecologic cancer cell panel viability, ATPlite luminescence, 48 h; series mostly up to 57.5 µM
In short: as §1

Tov112D = experiment: as above; settings: Gynecologic cancer cell panel viability, ATPlite luminescence, 48 h; series mostly up to 57.5 µM
In short: as §1

astro = experiment: Drug repurposing screens with cells derived from glioblastoma tumor samples (AID 1345199); settings: viability, ATP luminescence, 48 h; series mostly up to 45.9 µM; further: nearly all actives have a fitted effect of over 40% in size; further: potency means the concentration at half of the fitted maximal effect; on activity, negative = cell killing: on the % scale 0 is the no-effect control and ±100 the full control effect
In short: (§2)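 Four patient lines of CD133+ GBM neurospheres were screened at several concentrations; hits were retested in those lines plus three slower-growing GBM lines, using 48-hour treatment and ATP-based viability.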

[1] = biological target: Nuclear receptor subfamily 1 group I member 2 (Rattus norvegicus) (UniProt Q9R1A7); experiment: qHTS assay for small molecule activators of the rat pregnane X receptor (rPXR) signaling pathway (AID 651751; call rule not given here; further: 0% is about no effect); settings: rPXR reporter cells, luciferase (One-Glo), 24 h
Hek293T = experiment: Primary qHTS to identify gynecologic anti-cancer compounds using libraries of approved drugs and bioactive compounds (AID 1345084); settings: Gynecologic cancer cell panel viability, ATPlite luminescence, 48 h, control line for the selectivity index; series mostly up to 57.5 µM; further: nearly all actives have a fitted effect of over 55% in size; further: potency means the concentration at half of the fitted maximal effect
In short: as §1

[2] = Drug repurposing screens with cells derived from glioblastoma tumor samples (AID 1345199); settings: GBM patient neurospheres viability, ATP luminescence, 48 h; further: nearly all actives have a fitted effect of over 40% in size; further: potency means the concentration at half of the fitted maximal effect; on activity, negative = cell killing: on the % scale 0 is the no-effect control and ±100 the full control effect
In short: as §2

[3] = qHTS assay to identify inhibitors of the type 1 interferon - major histocompatibility complex class I in skeletal muscle: Counter screen cell viability and HiBit confirmation (AID 1347412); settings: iHSKM muscle cells + IFN-b, HiBiT or CellTiter-Glo, 24 h; Potency: HiBiT; Viability, at 45.9 µM (top of the series); further: nearly all actives have a fitted effect of over 60% in size; further: potency means the concentration at half of the fitted maximal effect
In short: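 After 24 h with human IFN-beta (4 ng/ml) and compound titrations (top 46 uM final, 1:3, 12 points), HLA-B HiBit myoblasts were lysed for either Nano-Glo HiBiT luminescence or CellTiter Glo viability on paired plates.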

[4] = at 46.1 µM (top of the series), tumour line C
[5] = at 45.9 µM (top of the series), tumour line B

Chain of Nuclear receptor subfamily 1 group I member 2 (Rattus norvegicus) (Q9R1A7 whole entry, looked up): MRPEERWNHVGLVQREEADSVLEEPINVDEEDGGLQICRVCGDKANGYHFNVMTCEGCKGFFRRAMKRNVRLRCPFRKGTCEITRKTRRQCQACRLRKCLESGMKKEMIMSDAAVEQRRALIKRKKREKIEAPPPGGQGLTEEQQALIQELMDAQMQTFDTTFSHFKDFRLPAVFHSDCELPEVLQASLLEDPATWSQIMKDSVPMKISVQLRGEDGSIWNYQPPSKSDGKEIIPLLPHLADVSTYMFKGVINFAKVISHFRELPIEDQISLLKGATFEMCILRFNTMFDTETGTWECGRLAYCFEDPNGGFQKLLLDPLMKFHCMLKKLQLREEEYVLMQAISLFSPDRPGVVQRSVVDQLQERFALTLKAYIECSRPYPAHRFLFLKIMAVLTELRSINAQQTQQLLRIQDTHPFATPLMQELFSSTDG

O=NN(CCCl)C(=O)NCCCl
inactive: Potency (HeLa) | Potency (JEG-3) | Potency (OV90) | Potency (PA-1) | Potency (SKOV3) | Potency (Tov-21-G) | Potency (Tov112D) | Potency (astro) | max response [1] -1.45%

CC1(C)Cc2c(-c3ccccc3)c(-c3ccc(Cl)cc3)c(CC(=O)O)n2C1
inactive: Potency (HeLa) | Potency (JEG-3) | Potency (OV90) | Potency (PA-1) | Potency (SKOV3) | Potency (Tov112D)

N#CC[C@H](C1CCCC1)n1cc(-c2ncnc3[nH]ccc23)cn1
inactive: Potency (HeLa) | Potency (Hek293T) | Potency (JEG-3) | Potency (OV90) | Potency (PA-1) | Potency (Tov112D)

Cc1ccccc1C(OCCN(C)C)c1ccccc1 (centres undefined)
inactive: Potency (HeLa) | Potency (Hek293T) | Potency (JEG-3) | Potency (PA-1) | Potency (SKOV3) | Potency (Tov-21-G) | Potency (Tov112D) | activity, negative = cell killing ([2]; at 45.9 µM (top of the series), tumour line D) -29.5% | activity, negative = cell killing [2, 4] 0.923% and -8.9% | Potency (astro) | max response [1] 4.25%

CN1CCN(CCCN2c3ccccc3Sc3ccc(C(F)(F)F)cc32)CC1
active: Potency (OV90) 11.2 µM | Potency (SKOV3) 14.1 µM | Potency ([2]; tumour line A) 2.51 µM | Potency ([2]; tumour line B) 15.8 µM | Potency ([2]; tumour line D) 6.31 µM | Potency (astro) 25.1 µM
inactive: Potency (HeLa) | Potency (JEG-3) | Potency (Tov-21-G) | activity, negative = cell killing [2, 4] -24.2%

NS(=O)(=O)c1cc2c(cc1Cl)NC=NS2(=O)=O
inactive: Potency (HeLa) | Potency (Hek293T) | Potency (JEG-3) | Potency (PA-1) | Potency (SKOV3) | Potency (Tov-21-G) | Potency (Tov112D) | Potency (astro) | max response [1] -2.2%

CCc1cc(Nc2nccc(-c3c(-c4ccc(OC)c(C(=O)Nc5c(F)cccc5F)c4)nc4ccccn34)n2)c(OC)cc1N1CCC(N2CCN(S(C)(=O)=O)CC2)CC1
inactive: Potency (Hek293T) | Potency (JEG-3) | Potency (OV90) | Potency (SKOV3) | Potency (Tov-21-G) | Potency (Tov112D) | Potency [3]

CCOC(=O)C1=C[C@]2(CC)CCCN3CCc4c(n1c1ccccc41)[C@@H]32
inactive: Potency (HeLa) | Potency (Hek293T) | Potency (JEG-3) | Potency (OV90) | Potency (PA-1) | Potency (Tov-21-G) | Potency (Tov112D) | activity, negative = cell killing [2, 5] -28.2% and -25.8% | Potency (astro)
active: Potency ([2]; tumour line A) 4.47 µM | Potency ([2]; tumour line D) 10 µM

Cc1cc(Nc2nc(N[C@@H](C)c3ncc(F)cn3)ncc2Cl)n[nH]1
inactive: Potency (Hek293T) | Potency (JEG-3)
active: Potency (HeLa) 4.47 µM | Potency (Tov-21-G) 14.1 µM | Potency [3] 1.4 µM

CCC(C)(C)C(=O)O[C@H]1C[C@@H](C)C=C2C=C[C@H](C)[C@H](CC[C@@H]3C[C@@H](O)CC(=O)O3)[C@H]21
active: Potency ([2]; tumour line A) 0.891 µM | Potency (astro) 3.55 µM
inactive: Potency (JEG-3) | Potency (PA-1) | Potency (SKOV3) | Potency (Tov-21-G) | Potency (Tov112D) | activity, negative = cell killing ([2]; at 20 µM (top of the series), tumour line C) -22.9% | activity, negative = cell killing ([2]; at 21.2 µM (top of the series), tumour line B) -19.9%

CCOc1ccn(-c2ccc(F)cc2)c(=O)c1C(=O)Nc1ccc(Oc2ccnc(N)c2Cl)c(F)c1
inactive: Potency (Hek293T) | Potency (JEG-3) | Potency (OV90) | Potency (PA-1) | Potency (SKOV3) | Potency (Tov-21-G) | Potency (Tov112D)

COc1nc(-c2ccc3c(c2)OCO3)n(-c2ccc(NC(=O)CSc3ccccc3)cc2)n1
inactive: Potency (Hek293T) | Potency (JEG-3) | Potency (OV90) | Potency (PA-1) | Potency (SKOV3) | Potency (Tov-21-G) | Potency (Tov112D)

O=C(O)CCc1ccc(NCc2cccc(Oc3ccccc3)c2)cc1
inactive: Potency (JEG-3)

Cc1c(C)c2c(c(C)c1O)CCC(C)(COc1ccc(CC3SC(=O)NC3=O)cc1)O2 (centres undefined)
inactive: Potency (HeLa) | Potency (Hek293T) | Potency (JEG-3) | Potency (OV90) | Potency (PA-1) | Potency (Tov-21-G) | Potency (Tov112D) | activity, negative = cell killing [2, 5] -4.67% | activity, negative = cell killing [2, 4] -19.7% | max response [1] -12.9%
active: Potency (astro) 10 µM
